Test results published in PubChem BioAssay AID372 (MTDP, 2006).
Out of some 100,000 compounds screened, about 770 (0.77%) were called active. This is one part of a sample in which actives are shown more often than they occur. Unmarked numbers belong to inactive results. Rule as the data show it: active = inhibition above about 50%; inactive = the rest.

biological target: Gag-Pol polyprotein (Human immunodeficiency virus type 1 group M subtype B (isolate HXB2)) (UniProt P04585); test: RNase H inhibition, HIV 1 Gag Pol polyprotein, FRET biochemical assay, screening (AID 372); conditions: HIV-1 RT RNase H, FRET RNA/DNA substrate fluorescence; at 10 µM; stronger effect = higher value

Compared with COc1ccc([N+](=O)[O-])cc1N(CC(O)CN1CCCCC1)S(=O)(=O)c1ccc(C)cc1 (stereo not drawn), O=[N+]([O-])c1ccccc1S(=O)(=O)Nc1ccc(S(=O)(=O)N2CCCCC2)cc1 is lower in inhibition: 12% for the first, 0% for the second.

First: Cc1c(C(=O)Oc2ccc3c(c2)C(C)CC(C)(C)N3)cccc1[N+](=O)[O-] (stereo not drawn)
Second: Cc1cc(C)c(NC(=O)COc2ccccc2[N+](=O)[O-])c(C)c1
The inhibition of the first is higher: 21% for the first, 5% for the second.

Compared with CCSc1nnc(NC(=O)COc2ccc(Cl)cc2Cl)s1, CCOc1ccc(C(=O)NC(=S)Nc2ccc(Cl)cc2)cc1Cl is lower in inhibition: 22% for the first, 7% for the second.

Compared with CC(=O)c1ccc(NC(=S)Nc2ccc3nccnc3c2)cc1, O=C(O)c1ccc(Nc2ccnc3cc(Cl)ccc23)cc1 is lower in inhibition: 10% for the first, 3% for the second.

Compared with NC(N)=N/N=C/c1ccccc1OS(=O)(=O)c1ccccc1, NC(=O)N/N=C/c1ccccc1OS(=O)(=O)c1ccc([N+](=O)[O-])cc1 is higher in inhibition: 0% for the first, 11% for the second.

First: CCOC(=O)c1c[nH]c2ccc(Cl)cc2c1=O
Second: CCOC(=O)c1c(C)oc2ccc(OC(=O)c3ccc(C)cc3)cc12
The inhibition of the first is higher: 14% for the first, 0% for the second.

Going from C=CCn1c(CSc2nc3ccccc3s2)n[nH]c1=S to CCOc1ccccc1C=Nn1c(-c2ccc(Cl)cc2Cl)n[nH]c1=S, the inhibition rises from 0% to 15%.

First: C=CCn1c(CCCN2C(=O)c3cccc4cccc(c34)C2=O)nnc1SC/C=C/c1ccccc1
Second: COc1cccc(N2C(=O)NC(=O)/C(=C/c3ccc(OC)c4ccccc34)C2=O)c1
The inhibition of the first is lower: 8% for the first, 31% for the second.

Going from Cc1ccc(NC(=O)C(C)SCc2ccccc2)c(C)c1 (stereo not drawn) to COc1ccccc1OCC(=O)N/N=C/c1ccc(C)cc1C, the inhibition falls from 13% to 11%.

Going from COc1ccc(C2CC(=O)C3=C(C2)NC(C)=C(C(=O)OCCOc2ccccc2)C3c2cccc(Br)c2)cc1 (stereo not drawn) to CCc1ccc(C(=O)CSC2=C(C#N)C(c3ccc(Br)cc3)C(C(C)=O)=C(C)N2)cc1 (stereo not drawn), the inhibition rises from 6% to 26%.

Compared with COc1ccc(/C=N/OCC(=O)N2CCN(C(c3ccccc3)c3ccccc3)CC2)cc1OC, COc1ccc(C(=O)N2CCN(C(c3ccccc3)c3ccccc3)CC2)cc1OC is lower in inhibition: 45% for the first, 13% for the second.

Compared with COc1ccc(C2(CNS(=O)(=O)c3ccccc3)CCCC2)cc1OC, COc1ccc(CNC(=O)C(=O)Nc2ccccc2OC)cc1 is higher in inhibition: 0% for the first, 44% for the second.

Compared with COc1cc(C=Nc2cccc(Cl)c2C)ccc1OC(C)=O, CCOc1ccc(C(=O)Nc2ccc([N+](=O)[O-])cc2OC)cc1Cl is higher in inhibition: 11% for the first, 14% for the second.

First: COc1cc(C=C2C(=O)NC(=O)NC2=O)ccc1OCc1c(C)no[n+]1[O-]
Second: Cc1no[n+]([O-])c1COc1ccc(/C=C2\NC(=S)NC2=O)cc1
The inhibition of the first is higher: 6% for the first, 4% for the second.

First: O=c1c2c3c(sc2ncn1/N=C/c1ccc(Br)o1)CCCC3
Second: O=C1CS/C(=N/N=C/c2ccc(-c3ccc(Br)cc3)o2)N1
The inhibition of the first is higher: 25% for the first, 14% for the second.

Going from O=C(Nc1nc(-c2ccc([N+](=O)[O-])cc2)cs1)c1ccc(Cl)cc1 to O=C(Nc1nc(-c2ccc(Br)cc2)cs1)c1ccc([N+](=O)[O-])cc1, the inhibition rises from 32% to 37%.

First: CCOc1ccc(C(=O)NC(=S)Nc2ccccn2)cc1Cl
Second: CCOc1ccc(C(=O)Nc2ccc(Br)cn2)cc1Cl
The inhibition of the first is higher: 12% for the first, 4% for the second.

Going from O=C(NC(=S)Nc1nc(-c2cccc([N+](=O)[O-])c2)cs1)c1ccc(Cl)cc1 to COc1ccc(C(=O)NC(=S)Nc2nc(-c3ccccc3)cs2)cc1Cl, the inhibition falls from 35% to 16%.

Compared with COc1ccc(C(=O)NC(=S)Nc2ccc([N+](=O)[O-])cc2C)cc1Cl, COc1ccc(C(=O)NC(=S)Nc2ccc(Cl)cn2)cc1Br is higher in inhibition: 18% for the first, 23% for the second.

Going from COc1cc(OC)cc(C(=O)Nc2cccc(-c3nc4ccccc4s3)c2)c1 to CCOC(=O)c1cc(-c2ccccc2)sc1NC(=O)c1ccc([N+](=O)[O-])cc1, the inhibition rises from 5% to 22%.

Compared with Oc1ccc(Br)cc1/C=N/c1c(-c2ccco2)nc2ccccn12, CCn1c2ccccc2c2cc(C=Nc3ccc(C)c(F)c3)ccc21 is lower in inhibition: 15% for the first, 0% for the second.

Compared with CCCC(=O)Nc1cc(-c2nc3cc(Cl)ccc3o2)ccc1C, O=C(Nc1ccc2oc(-c3ccccc3F)nc2c1)C(Cl)(Cl)Cl is lower in inhibition: 12% for the first, 8% for the second.

Compared with O=C(Nc1ccccc1C(=O)N1CCCC1)c1ccccc1, CS(=O)(=O)N(Cc1ccc(C(=O)Nc2ccccc2C(=O)O)cc1)c1ccccc1 is higher in inhibition: 0% for the first, 4% for the second.

First: COc1ccc(Br)cc1C(=O)Nc1ccc(Cl)cn1
Second: COc1ccc(C(=O)NC(=S)Nc2ccc(Br)cn2)cc1OC
The inhibition of the first is higher: 26% for the first, 21% for the second.

First: Cc1ccc(NC(=O)C(=O)N/N=C/c2cccc(Cl)c2)cc1
Second: COc1ccc(Cl)cc1NC(=O)C(=O)NCc1ccc(C)cc1
The inhibition of the first is lower: 1% for the first, 30% for the second.

First: CCOc1cc(/C=C/C(=O)O)c(Br)cc1OC
Second: CCOc1ccc(C(=O)NC(=S)Nc2ccc(C)cc2)cc1Br
The inhibition of the first is lower: 8% for the first, 11% for the second.

Compared with Cc1ccc(CN2CCN(/N=C\c3ccccc3)CC2)cc1, Cc1ccc(S(=O)(=O)N/N=C/c2ccc(C(=O)O)cc2)cc1 is lower in inhibition: 8% for the first, 0% for the second.

Compared with O=C(Nc1ccc(N2CCCCC2)cc1)c1ccc(-c2ccccc2)cc1, CC(=O)N1CCN(c2ccc(NC(=O)c3ccc(-c4ccccc4)cc3)cc2)CC1 is lower in inhibition: 28% for the first, 5% for the second.

Going from COc1ccc(C)cc1NC(=O)C(=O)NCc1ccc(Cl)cc1 to COc1ccc(C)cc1NC(=O)C(=O)NCc1ccc(C)cc1, the inhibition falls from 44% to 5%.

Going from COc1ccc(CNC(=O)C(=O)NCc2ccc(Cl)cc2)cc1 to COc1ccc(CNC(=O)C(=O)Nc2ccc(OC)cc2)cc1, the inhibition falls from 15% to 0%.

COc1ccc(CNC(=O)CN(Cc2ccccc2)S(=O)(=O)c2ccccc2)cc1 and COc1ccc(S(=O)(=O)N(CC(=O)NCc2ccccc2)Cc2ccccc2)cc1 are the same in inhibition: 10% for the first, 10% for the second.

First: COc1ccc(C)cc1NC(=O)C(=O)NCc1cccnc1
Second: COc1ccc(CNC(=O)C(=O)Nc2cc(C)ccc2OC)cc1
The inhibition of the first is higher: 40% for the first, 30% for the second.

First: COc1ccccc1NC(=O)C(=O)NCc1ccccc1
Second: COc1ccc(OC)c(NC(=O)C(=O)NCc2ccncc2)c1
The inhibition of the first is higher: 27% for the first, 26% for the second.

Going from Cc1ccc(NC(=O)Cc2ccc(Br)cc2)cc1 to O=C(Cc1cccs1)Nc1ccc(/C=C/C(=O)c2ccccc2)cc1, the inhibition falls from 14% to 8%.

Compared with O=C(O)/C=C\C(=O)Nc1ccc(N2CCOCC2)c(C(=O)O)c1, Cc1nc2n(CC(=O)N3CCOCC3)c3ccccc3n2n1 is lower in inhibition: 5% for the first, 1% for the second.

First: COc1ccc(N2CCSC2c2ccco2)cc1 (stereo not drawn)
Second: CCN(CC)CCN1C(=O)C(=O)/C(=C(\O)c2ccc([N+](=O)[O-])cc2)C1c1ccc(OC)cc1 (stereo not drawn)
The inhibition of the first is lower: 0% for the first, 2% for the second.

First: C=CCN1C(=O)/C(=C\c2ccc(O)c(OCC)c2)C(=O)NC1=S
Second: CCOC(=O)C1=C(C)N=c2s/c(=C\c3cc(Br)c(OCc4ccccc4Cl)c(OC)c3)c(=O)n2C1c1ccccc1Cl (stereo not drawn)
The inhibition of the first is higher: 11% for the first, 0% for the second.

Compared with COc1cc(C(=O)NCc2ccc(C(=O)O)cc2)cc(OC)c1OC, CCOC(=O)c1c(C)oc2ccc(NS(=O)(=O)c3cc(C)ccc3C)cc12 is higher in inhibition: 7% for the first, 22% for the second.

Compared with CCOC(=O)CC1(c2ccccc2)SC(NC(C)=O)=NN1C(C)=O (stereo not drawn), O=C(Nc1cccc(C(F)(F)F)c1)c1cc([N+](=O)[O-])ccc1Cl is higher in inhibition: 0% for the first, 7% for the second.

In the case of Cc1ccc(S(=O)(=O)Nc2ccc(S(=O)(=O)N3CCOCC3)cc2)cc1[N+](=O)[O-], the inhibition is reported as 0%.

With O=S(=O)(Oc1ccccc1/C=N/NC(=S)Nc1ccccc1)c1ccccc1 the inhibition was 52% (active).
With C=CCn1c(CSc2nc3ccccc3s2)nnc1SC/C=C/c1ccccc1 the inhibition was 59% (active).
For COc1ccc(/C(C)=N/OCC(=O)N2CCN(C(c3ccccc3)c3ccccc3)CC2)cc1OC, the inhibition was 51% (active).
COc1cc(/C=C2\NC(=S)NC2=O)ccc1OCc1c(C)no[n+]1[O-] was tested, and the inhibition was 53% (active).
With O=C(Nc1nc(-c2ccc(Cl)cc2)cs1)c1ccc([N+](=O)[O-])cc1 the inhibition was 51% (active).
For CCOc1ccc(C(=O)NC(=S)Nc2ccc([N+](=O)[O-])cc2OC)cc1Cl, the inhibition was 50% (active).
COc1ccc(C(=O)NC(=S)Nc2nc(-c3cccc([N+](=O)[O-])c3)cs2)cc1Cl was tested, and the inhibition was 54% (active).
With CCOc1ccc(C(=O)NC(=S)Nc2ccc(Cl)cn2)cc1Cl the inhibition was 60% (active).
In the case of CCOc1ccc(C(=O)NC(=S)Nc2ccc(Br)cn2)cc1Cl, the inhibition is reported as 56% (active).
In the case of COc1ccc(Br)cc1C(=O)NC(=S)Nc1ccc(Cl)cn1, the inhibition is reported as 53% (active).
For COc1ccc(C)cc1NC(=O)C(=O)NCc1ccncc1, the inhibition was 55% (active).
COc1ccc(S(=O)(=O)N(CC(=O)NCc2ccc(Cl)cc2)Cc2ccccc2)cc1 was tested, and the inhibition was 60% (active).
COc1ccc(NC(=O)C(=O)NCc2ccc(Cl)cc2)cc1 was tested, and the inhibition was 52% (active).
COc1ccccc1NC(=O)C(=O)NCc1ccc(C)cc1 was tested, and the inhibition was 57% (active).
In the case of COc1ccc(C)cc1NC(=O)C(=O)NCc1ccccc1, the inhibition is reported as 59% (active).
For COc1ccc(Cl)cc1NC(=O)C(=O)NCc1ccncc1, the inhibition was 59% (active).
CCOC(=O)c1cc(-c2ccccc2)sc1NC(=O)COc1ccccc1[N+](=O)[O-] was tested, and the inhibition was 57% (active).
CCOC(=O)c1c(C)oc2ccc(N(C(=O)c3ccncc3)S(=O)(=O)c3ccc(C)cc3)cc12 was tested, and the inhibition was 62% (active).
For O=[N+]([O-])c1ccccc1S(=O)(=O)Nc1ccc(S(=O)(=O)N2CCOCC2)cc1, the inhibition was 51% (active).
